Screening results from PubChem BioAssay.
The full list was thinned out, with hits kept by preference.
ST2 IL33 inh – blocks human ST2 binding to IL-33; actives 2.3% (n = 78,000); AlphaLISA ST2-Fc/biotin-IL-33 interaction, 1 h; inhibition, % for hits at 17 µM; Q01638; AID 1259354; in the data active = inhibition above about 30%
Target sequence (Q01638 whole entry, looked up): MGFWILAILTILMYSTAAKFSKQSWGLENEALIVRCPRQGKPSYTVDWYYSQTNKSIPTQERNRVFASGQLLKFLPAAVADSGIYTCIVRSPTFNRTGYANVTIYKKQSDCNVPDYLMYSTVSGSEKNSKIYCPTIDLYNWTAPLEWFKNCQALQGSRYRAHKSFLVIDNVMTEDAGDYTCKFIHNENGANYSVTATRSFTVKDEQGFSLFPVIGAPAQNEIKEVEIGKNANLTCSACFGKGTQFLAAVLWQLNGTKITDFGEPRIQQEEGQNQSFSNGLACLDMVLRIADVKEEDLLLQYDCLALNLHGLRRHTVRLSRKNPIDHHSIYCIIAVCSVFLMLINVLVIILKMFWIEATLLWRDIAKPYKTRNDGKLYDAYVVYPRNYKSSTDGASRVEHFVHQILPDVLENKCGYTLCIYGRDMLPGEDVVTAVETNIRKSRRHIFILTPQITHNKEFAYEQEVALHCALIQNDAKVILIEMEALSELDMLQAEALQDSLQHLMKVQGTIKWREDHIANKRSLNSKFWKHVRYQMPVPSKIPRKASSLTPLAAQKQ
Starred values were filed as active, the others as inactive; i = inactive; ! = not active in a repeat.

SMILES	ST2 IL33 inh
COc1cccc(-c2nc3cc(N=Cc4cccc(OC)c4O)ccc3o2)c1	i
O=C(O)CC1COCCN1C(=O)CC(=O)Nc1ccc(F)c(Cl)c1 (stereo not given)	i
O=C(c1cc([N+](=O)[O-])ccc1N1CCOCC1)N1CCOCC1	i
COCCCn1ccnc1-c1ccc(-n2ccnc2)cc1	i
O=C(Nc1ccc(Cl)cc1[N+](=O)[O-])c1cccs1	33%*
O=C1N=C(N2CCCC2)S/C1=C/c1cccc(O)c1	i
O=C(CNS(=O)(=O)c1cccs1)N1CCCCCC1	i
CS(=O)(=O)Nc1ccc(-c2ccnc3[nH]ccc23)cn1	i
COc1ccc(N2CC(NC(=O)c3ccc(Br)o3)CC2=O)cc1 (stereo not given)	31%*
CC(=O)Nc1ccc(S(=O)(=O)N(CCCN2CCOCC2)Cc2cccs2)cc1	i
O=[N+]([O-])c1ccc(N=Cc2cc(Br)cc(I)c2O)cc1	i
Cc1cc(C(=O)N2CCOc3c(O)cc(-c4ccccc4C)cc3C2)n[nH]1	i
CCOC1=NC2Nc3ccc(Cl)cc3N(C)C2C1c1ccc([N+](=O)[O-])cc1 (stereo not given)	36%*
COC(=O)c1cc(O)c(OCc2ccccc2)c(O)c1	i
COc1ccc(-c2ccc[nH]2)cc1	42%*
COc1ccc(OCC(=O)Nc2c(C(=O)Nc3cccc(F)c3)oc3ccccc23)cc1	i
COc1cccc(C2C(C#N)=C(N)Oc3c2c(=O)n(C)c(=O)n3C)c1 (stereo not given)	i
CC1=NN(c2cccc(Cl)c2)C(=O)/C1=C\c1ccc(-c2ccc(C(=O)O)c(Cl)c2)o1	i
CCOC(=O)C(C)(C)Sc1nc2c(c(=O)n1-c1ccc(Cl)cc1)SCC2	i
Cc1cc(N2CCOCC2)nc2ccc(NC(=O)CCC(=O)Nc3ccc(C(C)C)cc3)cc12	i
CN(C)C(=O)c1cc(Cl)c(Cl)c(Cl)c1Cl	i
C=CCN(Cc1cccnc1)C(=O)CC(=O)Nc1cc(C)cc(C)c1	i
CN1CCN(CCCCOc2ccc(Cl)cc2C(C)(C)C)CC1	i
COc1ccc(/C=C2/SC(=Nc3ccc(S(N)(=O)=O)cc3)NC2=O)cc1	37%*
C=CCNc1nc(-c2ccc([N+](=O)[O-])cc2)nc2ccccc12	i
SMILES	ST2 IL33 inh
COc1cc(OC)cc(C(=O)N2CCN=C2SCc2cc(C)ccc2C)c1	i
O=C1C(=O)N(Cc2ccc(F)cc2)c2ccccc21	i
COC(=O)c1ccccc1C(=O)N1CCCC(Nc2ccc(C)c(C)c2)C1 (stereo not given)	i
COc1ccc(-c2csc(/C(C#N)=C\Nc3cccc(C(F)(F)F)c3)n2)cc1OC	i
Cc1cc(N(C)C)nc(Nc2ccc(NC(=O)c3ccccc3C)cc2)n1	31%*
FC(F)(F)c1ccc2nnc(-c3ccc(Cl)cc3Cl)n2c1	i
C=CCOc1ccc(C=Nc2ccc(C(C)C)cc2)c(O)c1	41%*
O=C(NCc1ccc(Cl)cc1)c1cc(-c2ccc(Cl)cc2)on1	i
Cc1ccc(N2C(=O)C(N3C(=O)c4cccc([N+](=O)[O-])c4C3=O)C2c2cccs2)cc1F (stereo not given)	32%*
CC1(C)CC([N+](=O)[O-])CC(C)(C)N1	i
CCC1(c2ccccc2)NCC(c2ccc([N+](=O)[O-])cc2)O1 (stereo not given)	i
CC(C)NC[C@H]1O[C@@H](CO)[C@@H](O)[C@H]1N1CCN(c2cccc(C(F)(F)F)c2)CC1	i
CCCCNC(=O)CN1C(=O)/C(=C\c2ccc(Cl)cc2)Sc2ccccc21	i
N#Cc1ccc(C(=O)N2C[C@@H]3C[C@H](C2)c2ccc(-c4ccccc4CN4CCOCC4)c(=O)n2C3)cc1	i
Cc1ccccc1C1=N/C(=C\c2ccc(N(C)C)cc2)C(=O)O1	40%*
Cc1cnc2c(C(=O)NC3CCCN(C(=O)c4ccco4)C3)cnn2c1 (stereo not given)	i
CCc1nc2sc3c(c2c2nnc(C)n12)CCC3	i
COc1cc(NC(=O)NC[C@H]2O[C@@H](CO)[C@@H](O)[C@H]2N2CCN(c3cccc(C(F)(F)F)c3)CC2)cc(OC)c1	86%*
O=C(NCCCN1CCOCC1)c1ccc2c(c1)ncn2C1CCCC1	i
CCN(CC)c1ccc(N=Cc2ccccc2O)cc1	79%*
CC1=C[C@@H](CNC(=O)NC2CCCCC2)[C@H](C(C)C)C[C@H]1CC(=O)O	i
Cc1cccc(N=Cc2nc(-c3ccc(Cl)cc3)oc2O)n1	i
Cc1ccc(N=Cc2c(C)[nH]n(-c3ccccc3)c2=O)c([N+](=O)[O-])c1	i
CCSCCOC(=O)C1=C(C)NC2=C(C(=O)C(C(=O)OC)C(C)C2)C1c1ccc(F)cc1 (stereo not given)	i
O=S(=O)(O)c1ccc(Nc2ccccc2)cc1	i
SMILES	ST2 IL33 inh
CCC1(C)Cc2c(sc3nc(SC)n(-c4ccc(OC)cc4)c(=O)c23)CO1 (stereo not given)	i
O=C(NCc1ccccc1)c1ccc2nc3sc4c(c3c(=O)n2c1)CCCC4	i
COc1ccc(NC(=O)c2noc3c2CCCCC3)c(OC)c1	i
COc1ccc2c(=O)c(Oc3ccccc3)c(C(F)(F)F)oc2c1OC	i
CC(C)c1cc(C(=O)O)c2cc(Br)ccc2n1	i
CCC1CCCCN1CCCNC(=O)c1cc2cc3ccc(OC)cc3nc2o1 (stereo not given)	i
O=S(=O)(Cc1noc([C@@H]2C[C@@H](O)CN2Cc2cc3ccccc3o2)n1)c1ccc(F)cc1	i
COc1cc(OC)cc(-n2c(=O)c3sccc3n(CC(=O)N(C)C3CCCCC3)c2=O)c1	i
COc1ccc(C(=O)Nc2ccc([N+](=O)[O-])cc2)cc1	i
O=C(O)c1ccc2c(c1)C1C=CCC1C(C(=O)O)N2 (stereo not given)	82%*
Cc1ccccc1-n1c(O)c(C=Nc2ccccc2)c2ccccc2c1=O	47%*
COc1cccc2c1OC(=O)C1C3CC(C4Sc5[nH]c(=O)sc5C2C34)C1C(=O)O (stereo not given)	i
O=C(NCCSc1c[nH]c2ccccc12)c1cccs1	i
CCOC(=O)C1C(=O)C=C(c2ccc(OC)c(OC)c2)CC1c1cc(OC)ccc1OC (stereo not given)	i
CCN1C(=O)c2ccc(Br)cc2C1=O	i
CCN1CCN(CC(=O)N2CCCc3c2c(=O)oc2ccc(OCc4ccccc4)cc32)CC1	30%*
O=C(CCc1ccccc1)Nc1c[nH]c(=O)[nH]c1=O	i
COc1ccc(C)cc1NC(=O)c1ccc([N+](=O)[O-])cc1	i
COC(=O)c1ccc(C(=O)Nc2nc3ccc4sc(C)nc4c3s2)cc1	36%*
Cc1ccc(N(C(=O)Cc2ccccc2)C2C=CS(=O)(=O)C2)cc1C (stereo not given)	i
Cc1ccc(-n2c(SCC(=O)N3CCCC3)nc3c(c2=O)SCC3)cc1	i
O=C1c2ccc([N+](=O)[O-])cc2C(=O)N1CN1CCCCC1	i
Cc1ccc2nc(-c3cc(N=Cc4cccc([N+](=O)[O-])c4O)ccc3O)[nH]c2c1	36%*
Cc1c(Cl)cccc1N=Cc1nc(-c2ccc(Cl)cc2)oc1O	33%*
O=C(O)c1cc(-c2c[nH]c3ccccc23)n[nH]1	i
CCN1C(=O)C2(C(C#N)=C(N)Oc3n[nH]c(-c4ccccc4)c32)c2ccccc21 (stereo not given)	i
CCNc1ccccc1-c1nc2ccccc2[nH]c1=O	i
COC(=O)c1cc(OCC2CCC2)cc(C(=O)N2CC[C@H](CO)[C@H](O)C2)c1	i
